# CYP2C9 act – increases human cytochrome P450 2C9 activity. recombinant CYP2C9, luciferin-H conversion, luminescence; active compounds read high; factor 1 = untreated enzyme, 0 = blocked. AID 1024. activation factor at 5 µM. 96,000 tested, 1.4% active;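 active = activation factor of 2 or more for CYP2C9 at a 5 µM dose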;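 note: 0 = sulfaphenazole-blocked wells and 1 = vehicle-only wells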
# Target sequence (P11712 whole entry, looked up): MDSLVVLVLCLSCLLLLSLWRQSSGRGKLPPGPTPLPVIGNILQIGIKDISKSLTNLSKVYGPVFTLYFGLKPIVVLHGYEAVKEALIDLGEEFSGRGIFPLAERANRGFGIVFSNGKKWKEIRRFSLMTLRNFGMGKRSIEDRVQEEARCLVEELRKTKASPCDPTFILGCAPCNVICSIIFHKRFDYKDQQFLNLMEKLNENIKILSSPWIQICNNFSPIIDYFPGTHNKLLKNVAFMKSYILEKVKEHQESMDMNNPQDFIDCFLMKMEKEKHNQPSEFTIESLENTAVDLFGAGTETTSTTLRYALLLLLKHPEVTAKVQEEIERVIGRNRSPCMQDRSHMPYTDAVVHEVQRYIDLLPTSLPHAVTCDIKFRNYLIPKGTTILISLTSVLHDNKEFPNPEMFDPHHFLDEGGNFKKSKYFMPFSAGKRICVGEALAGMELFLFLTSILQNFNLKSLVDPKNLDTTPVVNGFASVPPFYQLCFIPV
# PostGolgi yeast – growth inhibition of a yeast mutant, post-Golgi transport screen; 98,000 tested, 0.9% active; inhibition, % at 10 µM; post-Golgi transport phenotypic cell assay; AID 739;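 note: yeast cells grown in 1536-well plates; yeast grown about 18 h at 30C before absorbance read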
# PostGolgi ctrl – growth of the yeast control strain, post-Golgi counter-screen; efflux-deficient yeast background strain, growth absorbance A615, 16 h; inhibition, % at 10 µM; 98,000 tested, 5% active; AID 738
# CYP2C19 inh – inhibitors of human CYP2C19 | inhibition, % at 5 µM | P33261 | CYP2C19 Supersomes, luciferin-H EGE luminescence, 30 min | 96,000 tested, 21% active;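 active = CYP2C19 inhibition above a set limit at 5 µM in the primary screen, cut at about 50% in these data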;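 note: plate controls were negative control wells for no effect and 2.5 mM tranylcypromine positive control for full effect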
# CYP2C9 inhib – inhibitors of human CYP2C9; P11712; CYP2C9 Supersomes, luciferin-H conversion, luminescence; inhibition, % at 5 µM; 96,000 tested, 20% active; AID 777;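 active = blocking of liver enzyme CYP2C9 beyond about 50% at 5 µM, limit read from the data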
# CYP2C19 activ – cytochrome P450 2C19 (human) activation | P33261 | recombinant CYP2C19, luciferin-H EGE luminescence; active compounds read high; 0 = fully inhibited enzyme, 1 = untreated enzyme | activation factor at 5 µM | 96,000 tested, under 10 active;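 active = activation factor of at least 2 at 5 µM in the primary screen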;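 note: 0 = wells with 2.5 mM tranylcypromine and 1 = vehicle-only wells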
# Numbers without * were called inactive; . = no result given. An excerpt weighted towards active compounds, which were near 32% of everything screened. Cut-off read from the data, not from the text of the source, unless noted: active = inhibition above about 30%; inactive = the rest.
SMILES,CYP2C9 act,PostGolgi yeast,PostGolgi ctrl,CYP2C19 inh,CYP2C9 inhib,CYP2C19 activ
CC(SC1CCCC1)C(=O)Nc1ccnn1C(C)C (centres undefined),1,23,-10,4,4,1
O=C(O)c1cc2ccccc2n1-c1ccccc1,0.5,-1,-1,-2,54*,1
CCC(C)(C)c1ccc(OCCN2C(=O)NC(C)(C)C2=O)cc1,0.2,7,10,89*,76*,0.1
CC12CC(NC(=O)N1CCc1ccccc1)c1cc(Cl)ccc1O2 (centres undefined),.,0,7,.,.,.
O=C(N/N=C/c1ccc(Cl)cc1)c1cc2c(s1)-c1ccccc1CC2,0.8,-7,-6,-1,17,1
CCCSc1nc2c(c(=O)n1CC)SC(C)C2 (centres undefined),0.5,-3,14,31,46,0.7
CC(C)(C)OC(=O)N1CCN(c2ccc(CNC(=O)c3ccc(Cl)cc3)cc2)CC1,0.5,0,10,38,48,0.6
CN1OC2C(=O)N(c3ccccc3)C(=O)C2C1c1ccc(F)cc1 (centres undefined),1,-1,-2,24,-1,0.8
COc1cccc(/C=N/n2c(C)nc3ccccc3c2=O)c1O,0.3,-19,18,38,69*,0.6
Cc1ccccc1OCCCC(=O)Nc1ccc(Br)cc1,1,-2,10,14,0,0.9
CCN1CCCC1CNC(=O)c1ccc(CS(=O)(=O)c2ccccc2C)o1 (centres undefined),1.1,-9,-9,-12,-14,1.1
COc1ccc(CCNC(=O)CCSc2nc(-c3ccco3)cc(C(F)(F)F)n2)cc1,0.9,1,-10,1,5,1
COc1ccc(NC(=O)CNS(=O)(=O)c2ccc3nc(C)sc3c2)c(OC)c1,0.5,7,7,28,51*,0.7
Cc1ccc(S(=O)(=O)N(C)CC(=O)OCc2nnc(-c3ccccc3)o2)cc1,1,-3,8,4,-4,1
Cc1ccc2c(c1Br)/C(=N/N1C(=O)c3ccccc3C1=O)C(=O)N2,0.5,-5,5,30,51*,0.7
CCn1c(SCC(=O)Nc2nc3c(s2)CCCC3)nnc1-c1ccccc1,0.1,-3,0,81*,88*,0.2
Clc1ccc(OCCN2CCCCC2)c(Cl)c1,1,18,8,46,3,0.5
Cc1ccc(S(=O)(=O)N2CCOCC2)cc1C(=O)NCc1ccco1,1,6,5,12,1,0.9
CCCCOc1ccccc1C1NC(=O)NC(C)=C1C(=O)OCc1ccco1 (centres undefined),0.3,-2,4,61*,73*,0.4
COc1ccc(S(=O)(=O)Cc2ccccc2)cc1N,2.2*,-7,7,62*,-120,0.4
CCCN1C(=O)C(O)(CC(=O)c2cccc(OC)c2)c2ccccc21 (centres undefined),0.6,-9,2,87*,41,0.1
c1cncc(Nc2nc(-c3cccnc3)cs2)c1,0.4,6,5,72*,56*,0.3
COc1cc2[nH]c(=S)n(CCCN3CCOCC3)c(=O)c2cc1OC,1.2,38*,-9,4,-18,1
CCOC(=O)Cc1nnc(NC(=O)COc2ccc(C)cc2)s1,0.5,-9,3,2,49,1
COCCOC(=O)c1c(C)oc2ccc(O)c(CN3CCC(C)CC3)c12,0.8,7,12,51*,15,0.5
SMILES,CYP2C9 act,PostGolgi yeast,PostGolgi ctrl,CYP2C19 inh,CYP2C9 inhib,CYP2C19 activ
O=C(C1CC1)N1CCN=C1SCc1ccccc1Cl,0.7,5,18,98*,27,0
COC(=O)C1=C(C)Nc2nnnn2C1c1cc(OC)ccc1OC (centres undefined),0.4,-8,9,30,61*,0.7
Cc1c(CCO)c(=O)[nH]n1C(=O)c1ccc(F)cc1,0.3,-3,-8,28,74*,0.7
COc1ccc(-n2c(SCC(N)=O)nnc2-c2ccc(NS(=O)(=O)c3ccc(C)cc3)cc2)cc1,0.3,-2,-9,18,73*,0.8
CCCCn1nnnc1SCC(=O)NCc1ccccc1,0.9,-4,3,42,13,0.6
COc1ccc(Cl)cc1NC(=O)CSc1nnc(Cn2c(=O)sc3ccccc32)n1C,.,9,-4,.,.,.
O=C(CCSCCC(=O)NCc1ccco1)NCc1ccco1,0.1,-9,1,16,90*,0.8

# High-throughput results deposited in PubChem BioAssay by several laboratories.
